Screening data (PubChem)
Pf growth 48h – inhibits P. falciparum growth in the first generation, 48 h; P. falciparum luciferase growth in erythrocytes, 48 h; Potency, µM (highest dose often 28.7 µM), most hits filed as inhibitors; 310,000 tested, 5.9% active
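Compounds are pin-transferred into medium, infected erythrocytes (2% hematocrit, 0.1% parasitemia final) are added, and plates sit one parasite generation at 37 C in 5% CO2. Detection reagent is then added and luminescence measured.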
HCV inhibitor – HCV inhibition; Huh7.5.1 HCVcc-Cre infection, luciferase reporter, 44 h; AID 651820; 340,000 tested, 3.4% active; Potency, µM (series often up to 41.8 µM), hits mostly inhibitors
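After 44 h co-culture of compound, cells and HCVcc-Cre (~0.5 moi), substrate is added for 15 min at room temperature and luciferase measured over 15 sec. Cells were seeded at 1,000/well and pre-cultured 4 h.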
Vaccinia mCherry – inhibitors of vaccinia virus infection (mCherry reporter signal); Potency, µM (top dose mostly 36.5 µM), hits mostly inhibitors; Vaccinia virus mCherry reporter infection, fluorescence; 310,000 tested, 0.63% active; calls by dose curve; tested in A549 cells; note: nearly all actives have a fitted effect of over 35% in size
VACV Venus inh – vaccinia inhibition (Venus reporter). 330,000 tested, 0.46% active. Vaccinia virus Venus reporter expression, fluorescence. Potency, µM (highest dose often 36.5 µM), most hits filed as inhibitors; calls by dose curve; tested in A549 cells; note: nearly all actives have a fitted effect of over 30% in size
NS1 inh – blocks influenza NS1 protein function; Potency, µM (doses to about 46.1 µM); 270,000 tested, 0.4% active; AID 2326; calls by dose curve; note: actives are rising curves; nearly all actives have a fitted effect of over 50% in size
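Recovery from NS1-induced slow growth read by OD600 in budding yeast switched to galactose assay medium (pH 6.0, -URA) at 1:100 dilution. Compound 23 nl per well; the matching strain lacking NS1 serves as control.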
Pf growth 96h – inhibits malaria parasite growth, 96 h | Potency, µM (series often up to 28.7 µM), most hits filed as inhibitors | P. falciparum luciferase reporter growth, 96 h | 320,000 tested, 6.9% active
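Infected RBCs, 2% Hct / 0.05% parasitemia final; luciferase-reporter P. falciparum; cpd 96 h, 37 C, 5% CO2; luciferase detection reagent; luminescence.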
Numbers stand for hits; – = inactive; ? = inconclusive; · = no result shown; [ ] = dose if it differs, or a comment. The list is not random: actives were taken first. Their share in the collection is about 11%. Unless noted, calls come from the whole dose curve; as a rule, active = well fitted inhibition curve with a large enough effect; inconclusive = small, poorly fitted or top-dose-only effect, or another doubt; inactive = no such curve, though single readings can be large or run the other way.

SMILES | Pf growth 48h | HCV inhibitor | Vaccinia mCherry | VACV Venus inh | NS1 inh | Pf growth 96h
CCOC(=O)N1CCC2(CC1)C(C#N)=C(N)Oc1c2c(C)nn1-c1cccc(Cl)c1 | 9.3µM | – | – | – | – | –
COc1ccc(CNCCC(c2ccc(OC(C)C)cc2)c2ccccc2OC)cc1OC (stereo not given) | 13µM | 13µM | – | – | – | ?
O=C1c2ccccc2C(=O)N1c1ccccn1 | · | · | – | – | · | ·
CCCC(NC(=O)C(C)N1CCN(S(=O)(=O)c2ccccc2)CC1)c1ccccc1 (stereo not given) | – | ? | – | – | · | 10µM
CN1CCN(CC(O)(c2ccc(Cl)cc2)c2ccc(Cl)cc2)CC1 | 9.3µM | 3.2µM | – | – | · | 15µM
Cc1cccc(CNc2ncnc3ccc(-c4c(C)noc4C)cc23)c1 | · | · | – | – | · | ·
C#CCN1C(C)=C(C(=O)OC)C(c2cccc([N+](=O)[O-])c2)C(C(=O)OCC)=C1C (stereo not given) | 13µM | ? | – | – | – | ?
CCc1ccc(CNC(=O)c2sc3nc[nH]c(=O)c3c2C)cc1 | · | · | – | – | · | ·
CCC(=O)NC(c1ccccc1Cl)c1c(O)ccc2ccccc12 (stereo not given) | 10µM | – | – | – | – | –
O=C(C[C@@H]1C/C=C\C[C@@H](NC(=O)OCC2c3ccccc3-c3ccccc32)C(=O)OC[C@@H](Cc2ccccc2)NC1=O)NCCO | · | 2µM | – | – | · | ·
Cc1ccc(Cl)c(NC(=O)CSc2cccc[n+]2[O-])c1Cl | · | – | – | – | · | ·
CCOc1ccc(S(=O)(=O)N2CCN(C(=O)c3ccc(Cl)c(S(=O)(=O)N4CCOCC4)c3)CC2)cc1 | · | – | · | · | · | ·
Cc1ccc(S(=O)(=O)NC(CC(=O)N2CCOCC2)c2ccco2)cc1 (stereo not given) | – | – | – | – | – | ·
Cc1nc(Nc2ccc(C(=O)O)cc2)sc1-c1ccccc1 | – | – | – | – | ? | –
CN(c1ccc(OCC(=O)N2CCN(c3ccc(F)cc3)CC2)cc1)S(=O)(=O)c1cccs1 | ? | 3.5µM | – | – | · | ?
CCOc1ccccc1NC(=O)C(CC)n1c(C(=O)OC)cc2occc21 (stereo not given) | · | · | – | – | · | ·
CCOCCN1CCN(c2c(C)c(C)nc3cc(-c4cc(OC)cc(OC)c4)nn23)CC1 | · | ? | ? | – | – | –
COc1ccc(OC2C(=O)N(c3cc(C)ccc3C)C2c2ccc(OC)c(OC)c2)cc1 (stereo not given) | 7.4µM | – | – | – | – | –
Cc1ccc(-c2cc(C(=O)Nc3cccnc3)c3ccccc3n2)o1 | · | – | – | – | – | 4.7µM
Cc1ccc([C@@H]2[C@@H]3C(=O)N(c4ccccc4)C(=O)[C@@H]3[C@]3(Cc4ccccc4)C(=O)N(CC4CC4)CC(=O)N23)o1 | – | – | – | – | – | –
Cc1ccc2oc(=O)n(CC(=O)OC(C)C)c2c1 | – | – | · | – | – | 10.4µM
CCc1ccc(/C=N/NC(=O)c2cc(C3CC3)nc3ccc(Br)cc23)s1 | · | 22µM | ? | ? | – | ?
O=C(/C=C/c1cn(-c2ccccc2)nc1-c1cccnc1)N1CCCC1 | ? | – | · | · | · | ?
CNc1ccccc1C(C)(C)c1ccn[nH]1 | – | – | – | – | – | –
CC(=O)OC(COc1ccccc1)Cn1cnc2ccccc21 (stereo not given) | – | – | · | · | – | –
SMILES | Pf growth 48h | HCV inhibitor | Vaccinia mCherry | VACV Venus inh | NS1 inh | Pf growth 96h
O=C(C1=C[C@@H](C2CCCCC2)C[C@@H](OCc2ccc(CO)cc2)O1)N1CCN(Cc2ccc3c(c2)OCO3)CC1 | 4.7µM | ? | – | ? | – | 13µM
COc1cc(OC)c(N(C)S(=O)(=O)c2cccc(C(=O)NC(C)C3CC4CCC3C4)c2)cc1Cl (stereo not given) | – | ? | – | – | – | 2.62µM
Cc1ccc(Nc2nc(N/N=C\c3ccc4c(c3)OCO4)nc(N3CCOCC3)n2)cc1 | 10.4µM | 11.2µM | ? | ? | · | ?
CN(C)CCCN(C(=O)/C=C/c1cccs1)c1nc2c(F)cccc2s1 | ? | ? | 10µM | 10µM | · | ?
COC(=O)c1sc(NC(=O)c2ccncc2)nc1C | – | – | – | – | – | –
O=C(Nc1nc(-c2ccccc2)cs1)c1cccc([N+](=O)[O-])c1 | – | 13µM | · | · | – | –
CCOC(=O)C1CCCN(c2c(NCCN(CC)c3ccccc3)c(=O)c2=O)C1 (stereo not given) | 10.4µM | – | – | – | – | –
O=C(NNC(=O)C1CCN(Cc2ccc(F)cc2Cl)CC1)Nc1ccc([N+](=O)[O-])cc1 | – | 11.2µM | · | · | – | –
